Screens from PubChem BioAssay.
This is one part of a sample in which hits are shown more often than they occur.
Pf Dd2 inh = qHTS Primary assay for Inhibitors of Plasmodium falciparum Dd2 growth in vitro; P. falciparum Dd2 growth, SYBR Green, 72 h; Potency, µM (doses to about 28.9 µM), for the others: top-dose activity, negative = inhibition, hits mostly inhibitors; 4.3% of 120,000 active; AID 1347417, 2020; active = well fitted inhibition curve with a large enough effect;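 also: plate controls were DMSO vehicle for no effect and reference drug for full effect; nearly all actives have a fitted effect of over 65% in size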
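Infected erythrocytes (Dd2, 0.3% parasitemia, 2.5% hematocrit final) are added to compound in RPMI-1640/Albumax II medium, grown 72 h at 37C in low oxygen, then lysed with saponin/Triton-X containing SYBR Green and read by fluorescence.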
* = called active by the depositor; i = inactive; [ ] = dose if it differs, or a comment. Potency is read from the fitted curve at half-maximal effect.

SMILES	Pf Dd2 inh
CC(C)NC(=O)c1ccccc1OCC1CCCN(CC2=Cc3ccccc3OC2)C1 (centres undefined)	-21%
O=C1N(Cc2ccccc2F)CCOC12CCN(Cc1ccc(F)cc1F)CC2	2.5µM*
CN1CCCN(C(=O)CCc2ccccc2)c2ccccc21	i
O=C(c1ccco1)N1CCC(F)(c2nc(-c3ccncc3)no2)CC1	-8%
O=C(CCC1CCCN(Cc2cccn2-c2ccccn2)C1)Nc1ccccc1F (centres undefined)	7.9µM*
COCc1nncn1C1CCN(C(=O)c2cccc(C(F)(F)F)c2)CC1	-20%
Cn1cc(C2CCN(C(=O)c3c(Cl)cc(Cl)cc3Cl)CC2)c2ccccc21	8.9µM*
CCCCCC(=O)N1CCC(O)(c2csc(CN3CCN(C)CC3)n2)CC1	24%[44.1 µM]
CC(C)c1ccc(CC(=O)N2CCCc3ncc(C(=O)Nc4cccnc4)cc32)cc1	0.63µM*
Cc1cn2nnc(C(=O)N3CCC(C(=O)NCc4ccccc4Cl)CC3)c2c(=O)[nH]1	-8%
CC(=O)Nc1cccc(-c2nc(-c3c(C)noc3C)cc3cc(CO)oc23)c1	i
CCCNC(=O)C1c2ccccc2C(=O)N(C2CCCCC2)C12CCCCC2 (centres undefined)	i
Cc1ccc(C(=O)CSc2nc3cc(C(=O)NC4CCCC4)ccc3c(=O)n2CC2CCCO2)cc1 (centres undefined)	-17%
Cc1oc2ccn(Cc3ccccc3F)c(=O)c2c1C(=O)N1CCN(c2ccccc2)CC1	-22%
COC(=O)c1ccc2nc(C[C@@H]3C[C@@H](C(C)C)[C@H](CNC(=O)CCC(=O)O)C=C3C)[nH]c2c1	i
O=C(NCc1ccco1)c1ccc(Cn2c(SCc3ccccc3)nc3cccnc32)cc1	-18%
COC(=O)[C@H](Cc1ccc(OC)cc1)NC(=O)[C@H]1CN(C(=O)c2ccc(N(C)C)cc2)CCN1C(=O)C1CCCCC1	0.4µM*
Cc1cc2ncc(C(=O)NCCc3ccccc3F)cn2n1	-3%[44.1 µM]
CCOCCc1nnc(NC(=O)C(=O)c2cc(C)n(-c3ccc(C)cc3C)c2C)s1	84%
O=C(NCC1COc2ncncc2C(=O)N1Cc1ccccc1)c1cccs1 (centres undefined)	i
CC1=C[C@@H](CNC(=O)Cn2cnnn2)[C@H](C(C)C)C[C@H]1Cc1nc2ccccc2[nH]1	i
COc1ccc(NC(=O)Cn2cccc2-c2nc(-c3ccc(F)cc3)no2)cc1	2.5µM*
Cc1ccc(Cl)cc1NC(=O)Cn1cccc1-c1nc(-c2ccc(F)cc2)no1	i
CC(C)NC(=O)[C@@H]1C[C@H](N)CN1S(=O)(=O)c1ccc2c(c1)OCCN2C	-20%
COc1ccc(-c2noc(-c3nc(Cc4cccc(F)c4)no3)n2)cc1OC	i
SMILES	Pf Dd2 inh
COc1cccc([S+](=O)([O-])N2CCC3(CC2)CC(=O)c2ccccc2O3)c1	i
COc1ccc(N2CCN(C3CCCN(CC4CC4)C3)CC2)cc1 (centres undefined)	5%
COc1ccc(-c2cc3ccc(O)c(CN4CCC(C)CC4)c3oc2=O)cc1OC	2.5µM*
O=C(NCCc1ccccc1)c1ccc2c(c1)N(Cc1ccccc1F)C(=O)c1ccccc1S2=O (centres undefined)	i
CSc1ccc(CCNC(=O)c2ccc3c(Cl)c4c(nc3c2)CCCC4)cc1	-16%
CN1CCCC(CN(CCc2ccccc2)C(=O)c2cc[n+]([O-])cc2)C1 (centres undefined)	-16%
CNC(C)c1ccc(OC(F)(F)F)cc1 (centres undefined)	2%[76.6 µM]
COc1ccc(Br)c2c1-c1nc(NC(=O)c3ccc(F)cc3)sc1C2	2.8µM*
Cc1ccc(Nc2c(-c3ccc(C)s3)nc3ncccn23)cc1	-19%
O=C(NCc1ccc2c(c1)CCN2C(=O)c1ccc(F)cc1)c1c(F)cccc1F	8%
CCCS(=O)(=O)Nc1ccc([C@H]2OCC(=O)N(CC(=O)N(C)C)[C@@H]2CO)cc1	16%[44.1 µM]
O=C(c1nc(-c2cccc(C(F)(F)F)c2)c2cnccn12)N1CCOCC1	-4%
COc1ccc(-c2nc(-c3c(C)noc3C)cc3cc(CO)oc23)cn1	19%[44.1 µM]
N#Cc1ccccc1CN1CCCCCCNC(=O)[C@@H]2CCC[C@@H]21	2.8µM*
Cc1ccc(C(=O)NC[C@H]2O[C@@H](CC(=O)N3CCOCC3)[C@H](O)[C@@H]2O)cc1	9%[44.1 µM]
Cc1ccccc1OCCCCn1c(C2CC(=O)N(c3ccccc3Cl)C2)nc2ccccc21 (centres undefined)	14%
CC1CCN(C(=O)Cn2c(-c3cccs3)cc3cc(Cl)ccc32)CC1	-8%
Cc1cccc(C)c1NC(=O)c1ccc2c(c1)N(Cc1cccc(Cl)c1)C(=O)c1ccccc1S2=O (centres undefined)	-16%
Cc1ccc(C(=O)N2CCC(OC3CCN(Cc4ccccc4)CC3)CC2)cc1	8.9µM*
CN1C(=O)CS(=O)C12CCNCC2 (centres undefined)	28%
CN(c1ccccc1)c1ccc2nnc(-c3cc(C(=O)NCCc4ccccc4)ccn3)n2n1	8.9µM*
O=C1CO[C@H]2CCN(Cc3cccc(OC(F)(F)F)c3)CC[C@@H]2N1Cc1ccccc1	i
CC(C)c1ccc(CN2CCC3(CC2)OCCN(C)C3=O)cc1	i
Cc1ccc(NC(=O)c2c(NC(=O)Cc3ccccc3)sc3c2CCC3)cc1	32%
O=C(c1ccc2ccccc2c1)N1C[C@@H]2C[C@H](C1)c1ccc(NS(=O)(=O)Cc3ccccc3)c(=O)n1C2	i
SMILES	Pf Dd2 inh
O=C(N[C@H]1CCN2C(=O)c3cc(-c4ccc(F)cc4F)ccc3NC(=O)[C@H]12)c1cnccn1	-14%
O=C(c1ccc2c(c1)OCO2)N1CCC2(CC1)COc1ccccc1CN2	1.3µM*
CN(Cc1ccc(F)cc1)CC1CCCCC1	23%[44.1 µM]
CCN1CCN(c2ncc3c(n2)CCN(Cc2cccc(F)c2F)C3)CC1	32%[5.79 µM]
CC(=O)N1CCCC(c2nc(CCOCC3CC3)no2)C1 (centres undefined)	-10%
O=C(NCC(F)F)C1CCCN(c2nc3ncccc3o2)C1 (centres undefined)	-14%[44.1 µM]
O=C1OCCN1C1CCN([S+](=O)([O-])c2cccc(C(F)(F)F)c2)CC1	-17%
O=C(Nc1ccccc1)N[C@H]1[C@H](O)[C@@H](N2CCC(Cc3ccccc3)CC2)[C@@H]2OC[C@H]1O2	-5%
COc1ccccc1CN1CCCC(CN(CCN(C)C)C(=O)c2ccccc2OC)C1 (centres undefined)	i
c1ccc(-c2noc(-c3cncnc3Nc3ccc4c(c3)OCCO4)n2)cc1	i
COc1ccc(NS(=O)(=O)c2cc3c(cc2C)NC(=O)CO3)c(OC)c1	4%
Cc1ccccc1Cn1c(SCc2ccc(C(=O)NCc3cccs3)cc2)nc2ccncc21	10µM*
CN(CC1CCOC1)C(=O)Nc1cccc(C(F)(F)F)c1 (centres undefined)	i[5.79 µM]
COc1ccc(NC(=O)N2Cc3[nH]cnc3C[C@H]2c2nc(-c3ccc(OC)cc3)no2)cc1	i
CSc1ccc(-c2nc3cc(C)ccn3c2Nc2ccc(C)cc2)cc1	0%
COc1ccccc1CNC[C@H]1O[C@@H]2C[C@@H](CC(=O)NC(C)C)O[C@@H]2[C@@H]1O	32%[44.1 µM]
CC(C)CN(CCCNC(=O)CN1C(=O)COc2ccc(S(=O)(=O)N3CCCCCC3)cc21)CC(C)C	11µM*
O=C(NCc1cccs1)c1ccc(Cn2c(SCc3ccc(F)cc3)nc3cccnc32)cc1	-19%
COc1ccc(-c2cc(N3CCCC(NC(=O)c4ccccc4)C3)n[nH]2)cc1 (centres undefined)	i
